The labels stand for the following.
B1: chr3:168010103:168010202:-|3pUTR|ENSG00000173905|msi1_unk|total|mutant (ssRNA)
RNA: GGGAGUUCUACAGUCCGACGAUCGCUCAAACAUAAAUCUGCCUACUGAACUCCCGGAUAUUUAAUUACAAAAAUUAAGAACUCCGACUUUUUUAAAACUUUUGUAUCCGAAAUGCGCAUACAUUUAUAUGAAUAUAUUUUGAUCAACAGAGGAUUGAGCAUCA
B2: chr9:5123879:5124511:-|three_prime_utr|ENSG00000120210|control|control|control (ssRNA)
RNA: GGGAGUUCUACAGUCCGACGAUCCUGGUAAAUUGGAUUGCCAUAUGCAGAAGAAUGAAACUGGACCCAUAUUUAUCACCAUAUAGAAAAAUUAACUCGAUCGAUUACAGACUUAAAUGUAAGAUCUGAAACUAGAAAAAUACUCAACAGAGGAUUGAGCAUCA
B3: chr11:118396625:118396726:+|3pUTR|ENSG00000110344|msi1|FALSE|bound_elsewhere (ssRNA)
RNA: GGGAGUUCUACAGUCCGACGAUCAACUUGACAAUGCUCCCCUGGCUUGCAGGAAAUUAUACUUAUUAUAGCAUCACCAAGUUUAGAAAUCAUCACUAAUUUUCACCCUCUGUUGUCUCUUCAUAUUCUUCUUCCUUUUCCUAACAACAGAGGAUUGAGCAUCA
B4: chr8:103442975:103443076:+|3pUTR|ENSG00000164934|msi1|FALSE|bound_elsewhere (ssRNA)
RNA: GGGAGUUCUACAGUCCGACGAUCGGACUAGAUUAAUUGCAAACAUUUUAGUUAUAUGUGUAGAGCUUUAUUGUUACUCCUUUUAGCUACCCUGAAAAAUGAUCCUUAAAGGUGGCCUAGUUGGUAAGACUGUUUUAUCCUUAACAACAGAGGAUUGAGCAUCA
B5: chr6:105100707:105100870:-|3pUTR|ENSG00000112276|msi1|total|mutant (ssRNA)
RNA: GGGAGUUCUACAGUCCGACGAUCUGAGAUAUAUAUUUUCACAGUCUUUUCCCGAUAUAUUAUUGUUUUAACUUAACAAAUCUCCGCAAUCUCUCAAUGCCUUUUCACUUAUUUUUUUCCAAGUUAUGAUUCUUUUUCCUCACACAACAGAGGAUUGAGCAUCA
B6: chr12:50748518:50748596:+|3pUTR|ENSG00000066084|msi1_unk|FALSE|overlapping (ssRNA)
RNA: GGGAGUUCUACAGUCCGACGAUCUCAAAUUCAAACUACAGUACUGUGUAAUUAUGUAUAAAGUUUUUUUAUUUAUUUGAAGUUAGACUAGAUAUACGUUUUUAAAUUUAACAUCUGGCUGGACAGUGUUCUAUUAACUCAUUGCAACAGAGGAUUGAGCAUCA
B7: chr3:64018827:64018930:-|CDS|ENSG00000163636|unk|FALSE|unique (ssRNA)
RNA: GGGAGUUCUACAGUCCGACGAUCUGAACUCAUGGAUUAUAAAACAUUUGUGACUUAUACUGUCUAUGUCAGUAUGAUUGCCUUAGAAAGACCAGAUCUCAGGGAAAAGGUAAUGACCAAACUUUAAUACUCAAAUUUAAAGACCAACAGAGGAUUGAGCAUCA
B8: chr20:59325757:59325866:+|3pUTR|ENSG00000124205|unk|FALSE|unique (ssRNA)
RNA: GGGAGUUCUACAGUCCGACGAUCUUAUGUGGAUCUGUUCAAAGUAGUCACUGUAUAUACGUAUAGAGAGGUAGAUAGGUAGGUAGAUUUUAAAUUGCAUUCUGAAUACAAACUCAUACUCCUUAGAGCUUGAAUUACAUUUUUCAACAGAGGAUUGAGCAUCA
B9: chr12:48342538:48342639:-|3pUTR|ENSG00000167528|unk|FALSE|unique (ssRNA)
RNA: GGGAGUUCUACAGUCCGACGAUCUUGUUAAACAUUUUGAGUAUCACUCUUGCAUACUGUUACUAUUAUAUUUUCUCUAUAUAUAGACAGAAAGGCCAUUUUAGAAUAUUAAAGGCUCUGAAAAUUUCUGCAGUAGACCCAACUCAACAGAGGAUUGAGCAUCA
B10: chr6:105100707:105100870:-|3pUTR|ENSG00000112276|msi1|FALSE|unique (ssRNA)
RNA: B5 RNA with C51U, C52A, C83U, C84A
B11: chr5:24509697:24509799:-|CDS|ENSG00000040731|unk|FALSE|unique (ssRNA)
RNA: GGGAGUUCUACAGUCCGACGAUCACUCGACUAUGAGAGCCGAAGACUUUAUACUCUGAAAGUCGAAGCAGAAAACACCCAUGUAGAUCCCCGUUUUUAUUACCUAGGACCAUUUAAAGAUACUACCAUAGUGAAAAUCUCUAUCAACAGAGGAUUGAGCAUCA
B12: chr3:168010103:168010202:-|3pUTR|ENSG00000173905|msi1_unk|FALSE|overlapping (ssRNA)
RNA: B1 RNA with C53U, C54A, C83U, C84A, C107U, C108A
B13: chr6:43570573:43570674:-|CDS|ENSG00000124571|unk|FALSE|unique (ssRNA)
RNA: GGGAGUUCUACAGUCCGACGAUCGGUGUAGGAAACACAGACAGAAUUGGUGAUGUUUAUCCUUUUGCGACUGGCAGAGGAUGUAGUGACUUUUCAGACACUUCCCCCUCAAAGAAGAAGGGACAUCCAGCAAACAUUAACCCACAACAGAGGAUUGAGCAUCA
B14: chr11:73394502:73394603:+|CDS|ENSG00000054967|msi1|total|mutant (ssRNA)
RNA: GGGAGUUCUACAGUCCGACGAUCCACCAUCUCCACACCGUGCAGGGCCUGGCCUCGCUCUCUGGCCCCUGCUGCUCCCGCUGCCGCCAGAAGAAGUGGCCCGAGGUGCUGCUGUCCCCUGAGGCUGCCGCCGCCACUACUCCUCAACAGAGGAUUGAGCAUCA
B15: chr3:107805913:107806014:+|3pUTR|ENSG00000114439|msi1_unk|FALSE|overlapping (ssRNA)
RNA: GGGAGUUCUACAGUCCGACGAUCUACAUGGAGAUUUAAGUUUAAGAUGGUUUAUAUAAUAGGUUAUACCUACAUUUAUAUUGUAGAAUAAAUAUUAAAAAGCCUGUUCCAGAGACUCCCAAGCAGCCUGGGCAGGCAGAUGUACAACAGAGGAUUGAGCAUCA
B16: chr8:144773268:144774605:-|CDS|ENSG00000196378|control|control|control (ssRNA)
RNA: GGGAGUUCUACAGUCCGACGAUCCACCAGAGGAUUCACACUGGGGAGAAACCCUACAAGUGUGGGGAGUGUGGGAAGCACUUUAGCGCCUACUCUUCCCUGAUUUAUCACCAGAGAAUCCACACCGGAGAGAAACCCUAUAAACAACAGAGGAUUGAGCAUCA

Substitutions are numbered along the chain they refer to. The full ranking holds about 5,800 sequences; the median of “enrichment r” is about 0.68, and the highest 2% start at about 11. Only a selection was taken, and the highest values are over-represented in it overall.

Consider 16 molecules from paper PMC12136788.

The assay has as its target T1, UNK ZnF1-6 (called full-length) (human, UniProt Q9C0B0 30-357).
T1 sequence: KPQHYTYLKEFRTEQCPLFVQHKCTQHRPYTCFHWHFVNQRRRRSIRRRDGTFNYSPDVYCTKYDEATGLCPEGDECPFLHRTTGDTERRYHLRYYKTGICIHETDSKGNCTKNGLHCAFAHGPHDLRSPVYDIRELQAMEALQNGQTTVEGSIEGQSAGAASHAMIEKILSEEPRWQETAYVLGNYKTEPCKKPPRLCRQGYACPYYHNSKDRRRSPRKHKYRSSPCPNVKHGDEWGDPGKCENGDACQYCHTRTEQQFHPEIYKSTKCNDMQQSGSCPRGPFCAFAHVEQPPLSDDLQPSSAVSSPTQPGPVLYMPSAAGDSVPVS
The experiment in a line: nsRBNS (natural sequence RNA bind-n-seq); RBNS binding buffer (assumed for nsRBNS): 25 mM Tris pH 7.5, 150 mM KCl, 3 mM MgCl2, 0.01% Triton X-100, 500 ug/ml BSA, 20 U/ml SUPERase-In, 4 C; UNK is unkempt and MSI1 is Musashi-1; names of the RNAs are library labels; protein concentration not given here; high values mean tight binding.
Molecule B1 showed a binding signal of 3.17 enrichment R.

For B2, the binding signal was determined as 21.7 enrichment R.

With B3, the binding signal was determined as 4.24 enrichment R.

Regarding B4, the binding signal worked out at 6.96 enrichment R.

B5: the binding signal is 3.08 enrichment R.

B6: the binding signal turned out to be 6.56 enrichment R.

B7 returned a binding signal of 0.48 enrichment R.

For the molecule B8, the binding signal amounted to 20.3 enrichment R.

Turning to B9, the binding signal was found to be 3.54 enrichment R.

For the molecule B10, the binding signal was 18.7 enrichment R.

B11 had a binding signal of 1.94 enrichment R.

B12 returned a binding signal of 12.6 enrichment R.

B13 showed a binding signal of 0.529 enrichment R.

As for B14, the binding signal was found to be 0.888 enrichment R.

B15 showed a binding signal of 1.89 enrichment R.

In turn, B16 registered a binding signal of 0.587 enrichment R.
